An excerpt weighted towards active compounds, which were near 6.9% of everything screened.
ASM inhibitor – Inhibitors of Secretory Acid Sphingomyelinase (S-ASM): qHTS; Sphingomyelin phosphodiesterase (Homo sapiens), P17405; placental ASM, HMU-PC fluorogenic substrate, 60 min; Potency, µM (series often up to 57.5 µM), for the others: at the highest dose activity change, negative = inhibition, most hits filed as inhibitors; actives 0.006% (n = 340,000); AID 504937, 2011; also: potency is read from the fitted curve at half-maximal effect
Target sequence (P17405 47-631 limits assumed): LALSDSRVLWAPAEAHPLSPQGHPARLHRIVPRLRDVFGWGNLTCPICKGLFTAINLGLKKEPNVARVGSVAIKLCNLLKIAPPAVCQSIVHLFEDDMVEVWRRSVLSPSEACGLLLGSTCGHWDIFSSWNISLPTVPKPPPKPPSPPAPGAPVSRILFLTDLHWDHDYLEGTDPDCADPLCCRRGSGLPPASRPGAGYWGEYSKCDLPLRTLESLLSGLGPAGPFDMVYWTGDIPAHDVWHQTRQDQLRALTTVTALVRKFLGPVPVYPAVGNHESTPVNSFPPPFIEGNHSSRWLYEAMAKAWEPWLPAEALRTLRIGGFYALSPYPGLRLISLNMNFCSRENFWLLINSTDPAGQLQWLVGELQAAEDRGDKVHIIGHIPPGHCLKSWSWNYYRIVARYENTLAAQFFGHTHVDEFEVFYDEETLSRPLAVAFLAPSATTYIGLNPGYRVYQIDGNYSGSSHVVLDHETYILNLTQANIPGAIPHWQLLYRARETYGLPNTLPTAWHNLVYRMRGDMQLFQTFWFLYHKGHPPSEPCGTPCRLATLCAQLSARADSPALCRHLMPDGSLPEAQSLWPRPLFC
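Steps: dispense placental human ASM, pin compound, wait 10 min at room temperature, add HMU-PC0 substrate at 9 uM final, incubate 60 min at 37 °C, add stop solution raising pH to 10, read fluorescence.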
KB-3-1 tox – qHTS assay for MDR1-selective chemotherapeutics: Primary screen using the parental adenocarcinoma cell KB-3-1 | AID 1347075, 2019 | Potency, µM (titrated, usually from 46.1 µM), most hits filed as cytotoxic | KB-3-1 viability, CellTiter-Glo ATP luminescence, 72 h | actives 1.4% (n = 400,000); also: potency is read from the fitted curve at half-maximal effect; % is scaled to controls: 0 for no effect and ±100 for the full control effect; nearly all actives have a fitted effect of over 60% in size
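Cells are dispensed, compounds pinned in, plates held at 37 °C for 72 h, then CellTiter-Glo is added and luminescence read after 10 minutes. Cell line: parental KB-3-1 in phenol-red-free DMEM, 10% FBS.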
MCF10A rerep – A quantitative high throughput screen for small molecules that induce DNA re-replication in MCF 10a normal breast cells | actives 2.9% (n = 350,000) | AID 624296, 2012 | Potency, µM (top dose mostly 46.1 µM), without a hit: top-dose activity, positive = re-replication, most hits filed as activators | MCF 10A DNA re-replication, Hoechst nuclear intensity, 48 h; also: potency is read from the fitted curve at half-maximal effect; % of control where 0% means no effect; nearly all actives have a fitted effect of over 50% in size
KB-V1 MDR tox – qHTS assay for MDR1-selective chemotherapeutics: Primary screen using the drug-selected MDR subline cells KB-V1. actives 3.4% (n = 400,000). Potency, µM (titrated, usually from 46.1 µM), hits mostly cytotoxic. KB-V1 MDR cells viability, CellTiter-Glo, 72 h. AID 1347076, 2019; also: potency is read from the fitted curve at half-maximal effect; % is scaled to controls: 0 for no effect and ±100 for the full control effect; nearly all actives have a fitted effect of over 60% in size
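Compound-treated KB-V1 multidrug-resistant cells, 72 h, 37 degrees C; viability by CellTiter-Glo. Fitted qHTS curves give the values.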
SW480 rerep – A quantitative high throughput screen for small molecules that induce DNA re-replication in SW480 colon adenocarcinoma cells | SW480 DNA re-replication, Hoechst DNA content imaging, 48 h | Potency, µM (series often up to 46.1 µM), for the others: at the top dose re-replication activation, most hits filed as activators | actives 1.8% (n = 340,000); also: potency is read from the fitted curve at half-maximal effect; % of control where 0% means no effect; nearly all actives have a fitted effect of over 55% in size
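Cells (250 per well) received 23 nL compound or DMSO by pin tool and were kept 48 hr at 37 C, 5% CO2. Nuclei were then stained with Hoechst for 40 min and scanned for DNA content.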
Giardia killer – Small Molecules that selectively kill Giardia lamblia: qHTS; actives 0.15% (n = 340,000); activity change, % at 7.66 µM, hits read low; Giardia lamblia trophozoite viability; in the data active = activity change below about -80%; inconclusive = between about -30% and that limit;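 also: parasites exposed to compound for two days anaerobically before the ATP read; % is scaled to controls: 0 for no effect and ±100 for the full control effect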
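Media and compound were dispensed first, then trophozoites at 100 cells/well; plates sat 48 hrs at 37 deg C without oxygen before ATP luminescence reagent was added and read after 15-30 min at room temperature.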
Active calls of the source: *; [ ] = dose if it differs, or a comment. Unless noted, calls follow the shape of the dose curve; as a rule, active = well fitted curve in the direction sought with a large enough effect; inconclusive = small, poorly fitted or top-dose-only effect, or another doubt; inactive = no such curve, though single readings can be large; an effect the other way counts as inactive or inconclusive.

What do the screens show for `COc1ccc(S(=O)(=O)N2CCN(Cc3nc4ccc(C)cc4o3)CC2)cc1`?
KB-3-1 tox: inactive; KB-V1 MDR tox: inactive

Results for CC(C)(CC(=O)N1CCN(c2ccc(Cl)cc2)CC1)CC1=NS(=O)(=O)c2ccccc2N1 ?
ASM inhibitor: inconclusive; KB-3-1 tox: 15µM*; MCF10A rerep: 0%; KB-V1 MDR tox: 4.1µM*; SW480 rerep: 2%; Giardia killer: -3

How did COc1ccc(C(C)(C)C)cc1NC(=O)c1[nH]c(C)c(C(C)=O)c1C do in these assays?
ASM inhibitor: -17%; KB-3-1 tox: inconclusive; MCF10A rerep: 18µM*; KB-V1 MDR tox: inconclusive; SW480 rerep: inconclusive; Giardia killer: 1

What do the screens show for `COc1ccc(-c2cc(C(F)(F)F)nc(N3CCCCC3)n2)cc1OC`?
ASM inhibitor: 29%; KB-3-1 tox: inactive; MCF10A rerep: inconclusive; KB-V1 MDR tox: inconclusive; SW480 rerep: 9%; Giardia killer: -3

Results for CCOC(=O)CCn1cnc2onc(-c3cc(OC)ccc3Cl)c2c1=O ?
KB-3-1 tox: inactive; KB-V1 MDR tox: inactive

What do the screens show for `Cc1ccc2oc(-c3ccc(C)c(NC(=O)COc4ccccc4C)c3)nc2c1`?
KB-3-1 tox: inactive; KB-V1 MDR tox: inactive

How did CCc1ncnc2cc(OC)c(OC)cc12 do in these assays?
MCF10A rerep: 17%; SW480 rerep: 0%

How did Cc1csc(C)[n+]1CCC1CCCCC1 do in these assays?
KB-3-1 tox: inconclusive; KB-V1 MDR tox: inactive

How did COc1cccc(-n2nnnc2SCC(=O)NC2CCCC2)c1 do in these assays?
ASM inhibitor: 1%; KB-3-1 tox: inactive; MCF10A rerep: 3%; KB-V1 MDR tox: 21µM*; SW480 rerep: -2%; Giardia killer: -7

Results for CC1CCCCN1C(=O)CSc1nnc2c(n1)[nH]c1ccc(F)cc12 (configuration not stated) ?
ASM inhibitor: -4%; KB-3-1 tox: inactive; MCF10A rerep: 6%; KB-V1 MDR tox: inactive; SW480 rerep: -4%; Giardia killer: -18

What do the screens show for `CCN=c1scc(C)n1/N=C/c1cc(Br)c(O)c(OC)c1`?
ASM inhibitor: 76%; KB-3-1 tox: inactive; MCF10A rerep: 21µM*; KB-V1 MDR tox: inactive; SW480 rerep: 7%; Giardia killer: -1

Results for CCC1NC(=O)c2ccccc2N1c1cccc(Cl)c1 (configuration not stated) ?
ASM inhibitor: 121%; KB-3-1 tox: inactive; MCF10A rerep: -5%; KB-V1 MDR tox: inconclusive; SW480 rerep: -5%; Giardia killer: 8

How did Cc1ccc(OCc2nnc(SCC(=O)Nc3cccc4ccccc34)n2-c2ccccc2)cc1 do in these assays?
ASM inhibitor: -8%; KB-3-1 tox: inactive; MCF10A rerep: 18µM*; KB-V1 MDR tox: inconclusive; SW480 rerep: 9%; Giardia killer: 0

What do the screens show for `O=C(Nc1ccccc1)C1C2CCC3C(CCC21)C3(Cl)Cl` (configuration not stated)?
ASM inhibitor: -3%; KB-3-1 tox: inactive; MCF10A rerep: 12%; KB-V1 MDR tox: inactive; SW480 rerep: 13%; Giardia killer: -21

What do the screens show for `COc1ccc(S(=O)(=O)N2CCCCCC2)cc1NC(=O)CN1C(=O)NC(C)(c2ccccc2)C1=O` (configuration not stated)?
ASM inhibitor: -1%; KB-3-1 tox: inactive; MCF10A rerep: 3%; KB-V1 MDR tox: inactive; SW480 rerep: 2%; Giardia killer: 9

What do the screens show for `Cc1c(C(=O)N2CCc3ccccc32)oc2ccccc12`?
ASM inhibitor: -7%; KB-3-1 tox: inactive; MCF10A rerep: 3%; KB-V1 MDR tox: 18µM*; SW480 rerep: 19%; Giardia killer: -15

How did COc1cc(-c2ccc(NC(=O)CN3CCC(C)CC3)c(OC)c2)ccc1NC(=O)CN1CCC(C)CC1 do in these assays?
ASM inhibitor: 3%; KB-3-1 tox: inconclusive; MCF10A rerep: inconclusive; KB-V1 MDR tox: 16µM*; SW480 rerep: -2%; Giardia killer: -24

How did Cc1ccc(-n2c(COc3ccccc3)nnc2SCC(=O)O)cc1 do in these assays?
KB-3-1 tox: inactive; KB-V1 MDR tox: inactive

How did CCNC(=S)Nc1ccc(Cc2nc3ccccc3[nH]2)cc1 do in these assays?
ASM inhibitor: -3%; KB-3-1 tox: inactive; MCF10A rerep: -1%; KB-V1 MDR tox: inactive; SW480 rerep: 1%; Giardia killer: 9

Results for CC(Sc1nn(-c2ccc(F)cc2)c(=S)s1)C(=O)c1c(N)n(C)c(=O)n(C)c1=O (configuration not stated) ?
ASM inhibitor: -7%; KB-3-1 tox: inconclusive; MCF10A rerep: 29%; KB-V1 MDR tox: 6.5µM*; SW480 rerep: -6%; Giardia killer: -9

How did Cn1c(=O)c2[nH]c(CCC3CCCC3)nc2n(C)c1=O do in these assays?
ASM inhibitor: 4%; KB-3-1 tox: inactive; MCF10A rerep: -2%; KB-V1 MDR tox: 23µM*; SW480 rerep: -2%; Giardia killer: 0

Results for O=C(NC1CC1)c1ccc2sc([C@@H]3O[C@H](CO)[C@H](O)[C@H](O)[C@H]3O)nc2c1 ?
KB-3-1 tox: inactive; KB-V1 MDR tox: inactive

Results for CCOC(=O)c1cc(CC)sc1NC(=O)c1cc([N+](=O)[O-])ccc1N1CCOCC1 ?
ASM inhibitor: 2%; KB-3-1 tox: 1µM*; MCF10A rerep: inconclusive; KB-V1 MDR tox: inactive; SW480 rerep: 2.3µM*; Giardia killer: -3

What do the screens show for `CC(C)Nc1ccc(Nc2ccnc3cc4ccccc4cc23)cc1`?
ASM inhibitor: -19%; KB-3-1 tox: 16µM*; MCF10A rerep: inconclusive; KB-V1 MDR tox: inconclusive; SW480 rerep: -51%; Giardia killer: -2

What do the screens show for `COc1cc(NC(=O)CCCN2C(=O)CCn3nc(-c4cn(C)c5ccccc45)cc32)cc(OC)c1`?
KB-3-1 tox: inactive; KB-V1 MDR tox: inactive

Results for CCc1cccc2c(C(=O)CN3C(=O)NC4(CCCCC4)C3=O)c[nH]c12 ?
ASM inhibitor: -1%; KB-3-1 tox: inconclusive; MCF10A rerep: 13µM*; KB-V1 MDR tox: inconclusive; SW480 rerep: -1%; Giardia killer: -6

Assay outcomes as filed in PubChem.
